# Experimental data reported in PubChem BioAssay (NCI).
# This is part of a sample that, as a whole, favours compounds with a hit. Of some 79,000 tested, about 15% had one in any assay. A number with no mark means an inactive call. Calls of active or inactive are those of the source. No stated cut-off is given here; in the data, active means growth inhibition above about 70%; inactive means the rest.
# Key:
# [1] = NCI Yeast Anticancer Drug Screen. Data for the rad50 strain (AID 155);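 further: 0% = growth of vehicle-only cultures of the same strain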; settings: S. cerevisiae rad50 strain growth inhibition; at 50.0 µM; active compounds read high
# How it was run: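 DNA repair mutant yeast, compound exposure, growth read-out; inhibition is taken relative to vehicle.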
# [2] = NCI Yeast Anticancer Drug Screen. Data for the mec2-1 strain (AID 157); settings: S. cerevisiae mec2-1 strain, at 50.0 µM, active compounds read high
# How it was run: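 mec2-1 yeast strain, carrying an alteration in DNA damage repair or cell cycle control, was exposed to compounds; growth inhibition was measured relative to vehicle-treated controls.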
# [3] = NCI Yeast Anticancer Drug Screen. Data for the sgs1 mgt1 strain (AID 161);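 further: 0% = growth of cultures given vehicle only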; settings: S. cerevisiae sgs1 mgt1 strain, at 50.0 µM, active compounds read high
# How it was run: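 This yeast growth screen uses a strain with defined DNA-repair lesions; compound-treated growth is compared with vehicle-treated growth.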
# [4] = NCI Yeast Anticancer Drug Screen. Data for the cln2 rad14 strain (AID 165);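 further: 0% = growth equal to vehicle treated cultures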; settings: S. cerevisiae cln2 rad14 strain, at 50.0 µM, active compounds read high
# How it was run: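 Yeast carrying cln2 and rad14 alterations (cell cycle control and DNA damage repair) were exposed to compounds. Growth inhibition was measured against vehicle-treated controls.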
# [5] = NCI Yeast Anticancer Drug Screen. Data for the bub3 strain (AID 167); settings: S. cerevisiae bub3 mutant strain, at 50.0 µM, active compounds read high
# How it was run: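 In this screen, a yeast mutant lacking normal mitotic checkpoint function is challenged with compound. Relative growth versus vehicle gives the inhibition value.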
# [6] = NCI Yeast Anticancer Drug Screen. Data for the mlh1 rad18 strain (AID 175); settings: S. cerevisiae mlh1 rad18 strain growth inhibition; at 50.0 µM; active compounds read high
# How it was run: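 Growth inhibition of the yeast strain was measured after compound exposure and expressed relative to vehicle-treated controls. The strain carries defined defects in DNA damage repair.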
SMILES,growth inhibition [1],growth inhibition [2],growth inhibition [3],growth inhibition [4],growth inhibition [5],growth inhibition [6]
CCc1c(C)c(C)c(C)c(C)c1C(C)=O,-5%,-22.4%,-7.35%,20.1%,6.4%,-26.6%
CC(=O)Nc1ccc(N(C)C)c(C)c1,-6.65%,-7.55%,-1.85%,-7.75%,12.9%,-10.2%
CSc1nc2nc(C)[nH]c2c(=O)[nH]1,9.8%,5.45%,-4.45%,41%,9.8%,7.6%
C=CCc1cccc(CC=C)c1OCCN(CC)CC,13.4%,17.1%,17.6%,10.2%,7.3%,16.8%
Cc1ccccc1NC(=O)CC(=O)NNC(Sc1ccccc1)c1cc(N=Nc2ccc(Br)cc2)ccc1O (configuration not stated),19.3%,14.1%,27.1%,-3.95%,17.9%,18.9%
COc1ccc(C2=C(OC(C)=O)c3cccn3-c3ccccc3S2)cc1,-34.5%,-49.9%,-28.8%,-45.9%,-45.8%,2.15%
COCC(=O)c1ccccc1,14.3%,1.7%,5.3%,6%,-0.65%,32.9%
CCCNc1nc2c(c(=O)n(C)c(=O)n2C)n1C,-11.2%,0.1%,13.7%,-29.7%,23.1%,7.9%
CCC(C)(O)c1cnc(CC(C)C)c(=O)n1O (configuration not stated),55.5%,32.9%,43.3%,38.7%,38.4%,52.2%
CCCCCCCCCC1OCCCO1,-14.3%,0.15%,12.2%,-0.1%,-4.5%,-16.3%
CC1=C(c2cc(C(=O)Nc3cccc(C(F)(F)F)c3)nc(NC#N)n2)Sc2ccccc2N1,17.4%,1.2%,-3.2%,-2.85%,2.7%,11.8%
CC1(C)OCC(C2OC3OC(C)(C)OC3C2c2ccccc2)O1 (configuration not stated),-3.55%,-9%,-31.1%,1.4%,-2.8%,2.2%
OCCN(CCO)C(Cc1ccccc1)Cc1ccccc1,-7.9%,-9.95%,-1.7%,-11.1%,26.4%,-22.9%
CN(C)c1ccc(C2(c3ccc(N(C)C)cc3)NNC(=O)c3cc(N(C)C)ccc32)cc1,21.4%,5%,13.2%,16.8%,-3.15%,1.8%
CCCCCNC(=S)NNC(N)=O,4.2%,-0.15%,-12.8%,-0.7%,5.25%,-0.75%
N#CC(C#N)N=Cc1ccncc1,14.2%,12.2%,-21.6%,-12.8%,-1.1%,-29.2%
COc1ccc(C(=O)Oc2ccc(C)c(CC(Cl)(Cl)Cl)c2)cc1,-6.1%,-9.5%,6.75%,-12.3%,-6.35%,-14.4%
C=CCCC1CC(OCC)OC(CCC=C)O1 (configuration not stated),16.9%,1.15%,1.25%,-24.8%,-6.3%,13.8%
O=C(Nc1ccccc1)OCc1cnc2ccccc2c1,6.05%,-22.6%,9.2%,-9.4%,3.05%,-2.8%
CSc1nnc(SCc2nn3c(=O)cc(C)nc3s2)s1,-7.9%,-0.85%,0.4%,10%,5.55%,10.6%
CN(C)CC(c1ccccc1)C(O)(c1ccccc1)c1ccccc1 (configuration not stated),-5.65%,-2.75%,-1%,-45.9%,-18%,3.05%

SMILES,growth inhibition [1],growth inhibition [2],growth inhibition [3],growth inhibition [4],growth inhibition [5],growth inhibition [6]
CCCC(=O)OC1C(CO)OC(n2cc(F)c(=O)[nH]c2=O)C1F (configuration not stated),-7.85%,6.4%,-8.6%,-15.7%,3.75%,-17.8%
CCC1c2ccccc2[C@H]2C(c3ccccc3)=NN(c3ccccc3)[C@H]2N1CC (some centres not stated),26.6%,-5.05%,-0.7%,-2.9%,1.5%,40.5%
COc1ccccc1NC(=O)Cc1nc(=O)[nH]c(=O)[nH]1,-13.3%,-37.7%,3.5%,-0.35%,-4.95%,-9.55%
Cc1cc2nc3ccc(O)cc3[n+](C)c2cc1N,57.7%,28.6%,31.6%,31.1%,15.9%,26.3%
CCC(C)[N-]c1cccc[n+]1[O-].CCC(C)[N-]c1cccc[n+]1[O-].[Cu+2] (configuration not stated),8.3%,-3.9%,-9.8%,-2%,-18.3%,-18.4%
Nc1nc(Cc2ccccc2)c(-c2ccccc2)c(-c2nc(N)nc(Cc3ccccc3)c2-c2ccccc2)n1,-9.6%,14.4%,-26.4%,-5.15%,-5.2%,7.85%
CC(Cc1ccccc1)NC(=O)C1CC2CCCCN2C1C (configuration not stated),4.95%,20.4%,57.2%,45.9%,45.5%,48.6%
C[N+](C)(C)CCOc1cccc(Br)c1,9.8%,14.5%,21.6%,29.8%,11.7%,23.9%
OCC1OC(n2cc(I)c3c(Cl)ncnc32)C(O)C1O (configuration not stated),0.7%,-15.4%,-4.05%,-36.8%,1.6%,3.95%
c1ccc(CSc2cnnc3ccccc23)cc1,3.9%,-10.8%,6%,-11.1%,14.1%,31.9%
O=C(Nc1cccc(C(=O)NCCCO)c1)/C(=C/c1ccccc1)NC(=O)c1ccccc1,0%,-1.85%,1.45%,9.35%,-2.4%,4.35%
O=C1c2cc(CCl)sc2C(=O)c2ccsc21,88.9% (active),89.3% (active),89.5% (active),89.8% (active),87.6% (active),83.2% (active)
O=C(O)c1c(I)cc(I)c(O)c1I,-1%,-13.5%,1.75%,7.65%,10.9%,-6.9%
COC(=O)C(=O)Cc1nc2ccccc2s1,6.25%,1.35%,6.15%,-29.8%,-7.3%,7.3%
CNC(=O)OCCCCCCCCCCOC(=O)NC,2.8%,-0.1%,6.2%,-23.7%,-17.9%,4.65%
c1cc(CCc2ccncc2)ccn1,21.9%,-16.1%,2.5%,3.6%,1.3%,22.4%
CC1=C(C(=O)Nc2ccc([N+](=O)[O-])cc2)C(c2ccc3c(c2)OCO3)C(C(=O)Nc2ccc([N+](=O)[O-])cc2)=C(C)N1,8.65%,15.3%,21.6%,24.4%,10.2%,7.05%
CC(C)CNc1ncnc2[nH]ncc12,-1.75%,-6.2%,-3.55%,-3.35%,1.2%,-6.2%
COc1cc(C(=O)C/C(CCC(=O)Nc2ccccc2[N+](=O)[O-])=N\NC(=O)CC#N)ccc1O,-25.9%,-20.8%,-36.7%,-11.4%,-11.6%,-31.4%
CN1CC2=C(NC(=S)NC2c2ccccc2)/C(=C/c2ccccc2)C1 (configuration not stated),-14.5%,-8.75%,5.65%,6.8%,22.4%,-13.2%
O=C(O)C1C2C=CC(O2)C1C(=O)Nc1ccccc1 (configuration not stated),13.7%,3.5%,7.5%,-1.9%,-19.4%,8.3%
